# Only some compounds are listed: those with a hit (about 3.5% of all), similar ones and a draw of the others.
# Rv3671c inh: inhibitors of M. tuberculosis serine protease Rv3671c | inhibition, % at 5.96 µM | actives 0.048% (n = 320,000) | AID 2606; in the data active means inhibition above about 38%;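 further: extracellular domain of Rv3671c used as enzyme; 0% = enzyme with DMSO and 100% = no enzyme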
# Mtb FBA inh: Mtb fructose-bisphosphate aldolase inhibition | P9WQA3 | purified M. tuberculosis FBA, fluorescence read-out | inhibition, % at 1 µM | actives 2.3% (n = 360,000) | AID 588726; in the data active means inhibition above about 27%;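 further: 0% = vehicle and 100% = reference inhibitor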
# Target sequence (P9WQA3 whole entry, looked up): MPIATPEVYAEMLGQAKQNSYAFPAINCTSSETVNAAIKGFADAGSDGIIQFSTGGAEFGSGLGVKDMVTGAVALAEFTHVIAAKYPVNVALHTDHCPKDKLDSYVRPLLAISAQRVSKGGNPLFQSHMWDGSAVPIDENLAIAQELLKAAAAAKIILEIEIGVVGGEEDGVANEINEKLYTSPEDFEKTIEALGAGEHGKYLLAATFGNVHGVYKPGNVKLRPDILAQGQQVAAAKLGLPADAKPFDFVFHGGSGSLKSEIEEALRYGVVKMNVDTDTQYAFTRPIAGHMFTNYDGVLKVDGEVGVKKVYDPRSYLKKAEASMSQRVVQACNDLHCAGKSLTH
# GDH-TPI counter: counter-screen for M. tuberculosis FBA inhibitors: GDH-TPI coupled enzymes; inhibition, % at 4.8 µM; AID 588335; actives 1.2% (n = 360,000); GDH-TPI coupled enzyme counterscreen, NADH absorbance; in the data active means inhibition above about 30%;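 further: 0% = DMSO wells and 100% = wells lacking the enzyme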
# Mtb bLac sens: beta-lactam sensitization of Mtb H37Rv; M. tuberculosis H37Rv growth with meropenem, percent inhibition; inhibition, % at 25 µM; actives 0.27% (n = 330,000); call rule not given here;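 further: growth measured after seven days incubation then overnight dye step; 0% = bacteria only wells and 100% = bacteria with antibiotic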
# UGM FP inh: inhibitors of M. tuberculosis UDP-galactopyranose mutase; P9WIQ1; purified UGM, fluorescence polarization probe displacement; inhibition, % at 10 µM; actives 0.06% (n = 320,000); in the data active means inhibition above about 10%, passing the limit was not always enough
# Numbers without * were called inactive; ? = inconclusive; · = no result given; + = active, no number.
SMILES,Rv3671c inh,Mtb FBA inh,GDH-TPI counter,Mtb bLac sens,UGM FP inh
COc1ccccc1-c1nc(C#N)c(NCCCn2ccnc2)o1,2,+,6,-7,1
COc1ccccc1-c1nnc2n1N=C(c1ccc(O)c(O)c1)CS2,21,-5,36*,4,-1
COCCNC(=O)CCC1CCN(Cc2ccc(-c3ccccc3)cc2)CC1,1,2,10,-2,0
N#Cc1ccc2c(c1)nc1ccccn12,10,+,8,5,-2
COc1ccc(CCNC(=O)CSc2nnc3ccccn23)cc1,2,1,3,-5,-2
CC(C)=CCn1c2ccc(NC(=O)NCc3ccc(F)cc3)cc2c(=O)n1C,·,138*,5,·,·
c1ccc2c(Nc3nnc(-c4ccncc4)s3)cccc2c1,-2,0,38*,65,3
O=C(O)c1cccc(Cn2c(Cl)c(/C=N/NC(=O)c3ccc(O)cc3)sc2=O)c1,-9,-5,34*,2,2
Cc1ccc(NC(=O)CCNS(=O)(=O)c2ccc3c(c2)CCC(=O)N3)cc1,4,1,6,2,-3
CC(Oc1ccc2c(-c3ccccc3)cc(=O)oc2c1)C(=O)N1CCOCC1 (stereo not drawn),6,-2,20,-1,2
Nc1nc(NCc2ccccc2)nc(NCCO)c1[N+](=O)[O-],-1,-5,32*,-6,-1
CCOc1ccc(CCNC(=O)CN2C(=O)c3cccnc3Oc3ccc(Cl)cc32)cc1,-2,-1,-7,?,-2
Cn1c(=O)c2c(ncn2CC(=O)N/N=C/C=C/c2ccco2)n(C)c1=O,4,-2,32*,-7,-3
CC(C)(Oc1ccc(Cl)cc1)C(=O)NNC(=O)c1ccc(Br)o1,·,0,-3,-3,-1
C=CCNc1nnc(-c2ccncc2)s1,5,181*,12,-11,-1
COCCn1c(-c2cccs2)nc2nc3ccccc3nc21,13,+,19,-6,1
O=C1COc2ccc(C(=O)COC(=O)c3cc(S(=O)(=O)N4CCOCC4)ccc3F)cc2N1,-2,-1,-3,-9,2
Cc1cc2nc3c(nc2cc1C)C(O)=C3O,-3,5,15,6,-2
CC(=O)Nc1cc(-c2ccccc2F)cn2c(-c3ccccc3)cnc12,·,5,-4,·,·
N#Cc1c(N2CCCC2)nc(N)c2c(N)nc(N3CCCC3)cc12,-222,18,21,5,-1
O=S(=O)(CCNC1CC1)NC1CCCCC1,·,-1,-16,·,·
CCOc1ccc(-n2c(SCC(=O)NC)nnc2-c2ccco2)cc1,1,0,7,-6,0
Nc1ccc(C(=O)N/N=C/c2cn(Cc3ccccc3F)c3ccccc23)cc1,·,-2,30,-2,3
CCCCNc1c(-c2ccc(OC)c(Sc3ccc(OC)cc3)c2)nc2ccccn12,5,28*,14,69,1
Cc1ccc(-c2c(C#N)c(N)n(-c3ccc(C)cc3)c(=O)c2C#N)cc1,-8,2,40*,-13,-3
SMILES,Rv3671c inh,Mtb FBA inh,GDH-TPI counter,Mtb bLac sens,UGM FP inh
COc1ccc(C(=O)/C=C/N(C)C)cc1,-4,-1,45*,3,-1
CCNC(=O)NCc1c(C)c(C)n(Cc2ccccc2)c1-n1cccc1,-7,4,2,-3,-1
Cc1ccc(/C=N/NC(=O)c2cccc(S(=O)(=O)Nc3cccc(Cl)c3)c2)o1,-22,4,11,4,0
CCc1ccc(-c2cnc3nc[nH]c(=O)c3n2)cc1,-3,135*,6,22,1
O=C(CN1C(=O)COc2ccc(Cl)cc21)NCC1CCCO1 (stereo not drawn),-2,1,-6,-9,2
Nc1ccc(-c2c3ccc(=O)cc-3oc3cc(O)ccc23)cc1C(=O)O,9,-18,3,4,45*
CCCCCn1cc(C(=O)C(=O)N2CCOCC2)c2ccccc21,-14,-3,13,?,3
C/C(=N\NC(=O)c1ccc(N2CCCC2=O)cc1)c1ccc(O)cc1O,23,3,33*,-1,-1
Cc1ccccc1N1C(=O)C(Cc2ccc(F)cc2)S/C1=C(\C#N)C(N)=O (stereo not drawn),4,-1,1,0,-3
O=C(NCCc1ccc2c(c1)OCCO2)c1ccccn1,-5,-4,-7,0,0
